# In ChEMBL document CHEMBL3988442, “University of Dundee, Small-Polar-MMV Screening Library” (2021):
# The campaign covered roughly 48,000 compounds. About 13,000 (27%) showed an effect of 50% or more. This is one part of the list.
# System: Wolbachia pipientis
# Test: Anti-Wolbachia Cell-Based Screen
# Type: functional
# Parameters: scale not given: in the data most compounds retested in dose-response had high values
# Conditions: 5 µM
row,SMILES,Percent Effect
1,Cc1nn(C)c(C)c1CN(C)c1nc(C2CC2)nc2c(C)nn(C)c12,9.92%
2,Cc1nnc2n1CCN(Cc1ncc(-c3ccc(Cl)cc3)o1)C2,-13.18%
3,O=C(NCc1cccnc1)C1=NOC2(CCN(C(=O)N3CCCC3)C2)C1.O=C(O)C(F)(F)F (configuration not stated),-7.099%
4,CC(C)c1ocnc1C(=O)N1CCCC(c2ccn[nH]2)C1 (configuration not stated),-7.734%
5,Cc1cc(C)c2[nH]c(=O)c(CN3CCCC(O)(CO)C3)cc2c1 (configuration not stated),-6.012%
6,CC(C)Nc1ncnc2c1CCN(C(=O)[C@H]1CCCO1)CC2,89.47%
7,O=C(C1CCCC1)N1CC(c2nc(Cc3ccccc3)no2)C1,3.47%
8,CN(CCOc1cccc(CNS(C)(=O)=O)c1)C1CCOCC1,-5.968%
9,Cc1cc(C(=O)N(CCN(C)C)Cc2ccc(Cl)cc2)no1,-11.55%
10,O=C(Cc1ccc2c(c1)OCO2)N1CCN(c2cnccn2)CC1,-5.983%
11,O=C(O)C(F)(F)F.c1csc(CN2Cc3nccn3CC(Cn3cncn3)C2)c1 (configuration not stated),90.09%
12,Cc1cccc(C(C(=O)NC(C)(C)CN2CCCC2)N(C)C)c1 (configuration not stated),106.7%
13,CCC(C#N)NC(=O)CCNC(=O)C(C)(C)C (configuration not stated),-9.888%
14,CC(=O)NCC1CCN(C(=O)NCc2ccc3c(c2)OCCO3)CC1,-6.191%
15,NC(=O)CC1CCCCN1C(=O)c1cccc(C(F)(F)F)c1 (configuration not stated),118.1%
16,CN1CCN(CCO)C(=O)C12CCN(c1nccs1)CC2,3.933%
17,CCn1cc2c(n1)C(COCC1CC1)CN(C(=O)c1cc(C)on1)C2 (configuration not stated),-20.07%
18,CCN1CCC2(CC1)CC(COC)N(Cc1csc(C)n1)C2.O=C(O)C(F)(F)F.O=C(O)C(F)(F)F (configuration not stated),21.22%
19,CCC(C)(O)CNC(=O)Nc1ccc(C)cc1Br (configuration not stated),-22.84%
20,CCc1nnc2n1CCN(c1nc(C)cc(N(C)C)n1)C2,1.842%
21,Cc1ccc(C(=O)NCCn2nc(-n3cncn3)ccc2=O)c(C)c1,115.4%
22,O=C(c1csc(-c2cccs2)n1)N1CCCC1Cn1cccn1 (configuration not stated),4.192%

row,SMILES,Percent Effect
1,CCC(=O)N1CCC(c2nc(C)c3c(n2)N(C)CCC3)CC1,112.7%
2,CC(Cn1cccn1)NC(=O)CCc1ccc(S(N)(=O)=O)cc1 (configuration not stated),6.181%
3,CCc1cc(N2CCC(n3cc(C(=O)NC4CC4)nn3)CC2)ncn1,-11.68%
4,Cc1nc(C2CCN(C(=O)c3ccnn3C)CC2)c2sccn12,90.51%
5,O=c1cc(Cn2ccnc2)nc2n1CCCN(Cc1ccco1)C2,5.269%
6,CCNC(=O)C(C)NC(=O)Nc1ccccc1SC(F)(F)F (configuration not stated),-8.555%
7,Cc1oc(-c2cccc(F)c2)nc1CN1CCOCS1(=O)=O,-0.8413%
8,Cc1nc(C)n(Cc2cccc(NC(=O)NC(C)(CO)C3CC3)c2)n1 (configuration not stated),-1.537%
9,COc1ccc(F)c(CN2CCCC(O)(CNCc3ncc[nH]3)C2=O)c1 (configuration not stated),0.3473%
10,Cc1ccc(Nc2nccc(C3CCN(C(=O)CO)C3)n2)nc1 (configuration not stated),147.3%
11,Cc1nc(CC(C)C)cc(C(=O)N2C[C@@H](CN(C)C)[C@@H](CO)C2)n1,-9.006%
12,N#Cc1ccc(F)c(CN2CCc3sccc3C2)c1,10.21%
13,CCN(CC)c1ncccc1CNCc1ccc(Cl)s1,99.51%
14,Cc1cc(C(=O)N2CCN(C(=O)CCC3CCCCC3)CC2)n(C)n1,-12.7%
15,COc1ccccc1CN1CC(OC)CN(C(=O)OCC(C)C)CC1=O (configuration not stated),116.7%
16,N#Cc1ccc(N2CCN(c3nccs3)CC2)nc1,-4.592%
17,Cc1cc(C)c(S(=O)(=O)Nc2c(C)nc(N3CCCC3)nc2C)cc1C,12.58%
18,Cc1cc(C)n(CCNCc2cc(-c3ccc(Cl)cc3)c[nH]c2=O)n1,101%
19,CC(=O)N1CCCN(C(=O)NCc2ccc(-c3ccn[nH]3)cc2)CC1,101.6%
20,COCC(=O)Nc1ccc(Sc2nncn2C)c(Cl)c1,2.363%
21,NC(=O)CN1CCC(C(=O)NCC(O)c2cccc(F)c2)CC1 (configuration not stated),3.405%
22,CCc1ccc(CN2CCN(c3ccc(C#N)cc3)C(=O)C2)nc1,-14.58%

row,SMILES,Percent Effect
1,Cc1ccc(C)c(CN(C)Cc2nnc3ccccn23)c1,-4.756%
2,COC(=O)c1cccc(NS(=O)(=O)c2cnc(NC(C)=O)s2)c1,20.99%
3,CN(c1cccnn1)C1CCN(C(=O)c2ccc3c(c2)COC3)CC1,-3.847%
4,COc1cccc(CNC(=O)c2nc3c(o2)CN(S(C)(=O)=O)C3)c1,-11.41%
5,Cc1cc(CCC(=O)N2CC[C@H](O)C2)ccc1Br,2.583%
6,COCc1nc(C2CC2)nn1-c1cc(Cl)ccc1OC,-14.4%
7,CCN1C(=O)CCCC12CCCN(C(=O)c1ccsc1)C2 (configuration not stated),0.7078%
8,Cc1nn(C)c(C)c1-c1nccnc1CC1CCNCC1,110.6%
9,Cc1nc(CC(=O)N2CCCC2c2nc(C(C)C)no2)cs1 (configuration not stated),-8.92%
10,CN(C)C(=O)Cc1ccc(NC(=O)NC2CCCC2)cc1,20.91%
11,O=C(Cn1cncn1)NCC1(O)CCCc2ccccc21 (configuration not stated),1.206%
12,FC(F)(F)c1ccc(-n2ccnc2-c2cc3n(n2)CCNC3)cn1,0.08182%
13,Cc1ccccc1C(C(=O)NCc1nc(-c2ncccn2)no1)N(C)C (configuration not stated),-2.983%
14,CCSc1ncc(CN2CCN(c3nc(C)cnc3C)CC2)cn1,-7.047%
15,Cc1nc(C)n(CC2CCCN2Cc2ncc(-c3ccccc3)o2)n1 (configuration not stated),119.8%
16,CC(C)CN1CCC(C(=O)NCCNC(=O)c2ccccc2)CC1,10.43%
17,COCCNC(=O)c1cc2c(s1)CCN2S(C)(=O)=O,90.75%
18,c1ccc(CN(Cc2cccc3cnccc23)CC2CCCO2)nc1 (configuration not stated),15.94%
19,CC1(C)CC(N2Cc3nc(N)ncc3C2=O)CC(C)(C)N1,-10.52%
20,CC(C)CN1CC(C(=O)NCCOc2ccc3c(c2)OCO3)CC1=O (configuration not stated),103.1%
21,CCc1ccc2nc(NCCCN(CCO)CCO)cc(C)c2c1,14.19%
22,Cc1cc(CN(C)C(=O)NCC2CCS(=O)(=O)C2)no1 (configuration not stated),-10.09%

row,SMILES,Percent Effect
1,NC(=O)c1ccc(N2CCCCC2)c(NC(=O)c2ccc(F)cc2F)c1,-3.643%
2,CN(C)c1ccc2c(c1)CN(C(=O)c1c[nH]cn1)C2c1cnco1 (configuration not stated),3.646%
3,CCCn1ccnc1CNC(=O)C1COc2cc(OC)ccc2C1 (configuration not stated),-6.706%
4,O=C(O)C(F)(F)F.O=C(O)C(F)(F)F.O=C(O)C(F)(F)F.O=C(c1ccncc1)N1CCN(Cc2cccnc2)c2ncccc2C1,105.3%
5,O=C(c1[nH]nc(C2CC2)c1Cl)N1CCCC1,-9.749%
6,CCC(=O)N1CCC(c2nc3ccc(NC(C)C)cn3n2)CC1,-7.587%
7,Cc1cnc(C(=O)N2CCC(C(=O)c3cc(F)ccc3F)CC2)cn1,134%
8,CNC(=O)CCc1cc(C2CCCN2C(=O)CO)nc(C)n1 (configuration not stated),135.9%
9,O=C(c1nnn(-c2ccccc2F)c1-c1ccccn1)N1CCSCC1,6.252%
10,CCOc1ccc(CC(CNC(=O)c2ccco2)C(N)=O)cc1 (configuration not stated),-3.482%
11,CCc1nnc(CN2CCCC(c3cc(C(N)=O)[nH]n3)C2)o1 (configuration not stated),123.6%
12,CC1Cc2ccccc2N1Cc1occc1C(=O)NCC(=O)N(C)C (configuration not stated),-8.438%
13,CCN(CC)CCn1c(NC(=O)c2scnc2C)nc2ccccc21,105.9%
14,CNS(=O)(=O)c1cccc(C(C)NCc2ccc(F)cc2F)c1 (configuration not stated),0.5272%
15,COc1c(C2CCCN2C(=O)c2csc(C3CC3)n2)c(C)nn1C (configuration not stated),61.26%
16,CCN(CC)S(=O)(=O)NCc1ccc(-c2ccc(C(N)=O)c(C)n2)cc1,82.68%
17,CC(C)(CO)Nc1ccc(-c2nc(-c3ccccc3F)no2)cn1,-13.37%
18,Cc1cccnc1C(=O)N1CCCCC1c1[nH]ncc1S(C)(=O)=O (configuration not stated),-7.963%
19,Cc1noc(C)c1CN1CCC2(CC1)CN(c1ccccn1)CCO2.O=C(O)C(F)(F)F.O=C(O)C(F)(F)F,-6.126%
20,Cc1cc(C(=O)NCC(c2ccsc2)N(C)C)no1 (configuration not stated),113.7%
21,Cc1ccc(C(=O)N2CC[C@H](N3CCOCC3)[C@H](CCCO)C2)cc1O,-3.81%
22,CCN1CC2(CCC1=O)CCN(CCc1nccn1C)CC2,-0.2825%

row,SMILES,Percent Effect
1,CN1CCC2(CC1)CN(C(=O)c1cccnc1)c1ccc(Cl)cc12,127.2%
2,O=C(Cn1ccc2ccc(Cl)cc21)/N=c1\[nH]nc(C2CCCO2)s1 (configuration not stated),134.6%
3,COc1cccc(CN(C(=O)NC2CC2)C2CCC(O)CC2)c1 (configuration not stated),4.411%
4,OC(CN1CCC(c2ccn[nH]2)CC1)c1cccc(F)c1 (configuration not stated),-8.538%
5,CCOC(=O)NC(=O)CSC(C)c1ccccc1F (configuration not stated),4.048%
6,CC(C)NC(=O)N1CC[C@@H](N(C)C)[C@@H]1Cc1ccccc1.O=C(O)C(F)(F)F,0.7735%
7,Cc1nnc([C@@]23CCO[C@@H]2CCN(Cc2ccc4c(c2)OCO4)C3)o1,107.4%
8,CN(CCO)Cc1nnc(C2CCN(CC(C)(C)C)CC2)n1C,3.482%
9,COCCN1CCN(CC(=O)N(C)Cc2ccc(F)cc2)CC1C (configuration not stated),0.8723%
10,Cc1cc(C)n(C2CCCN(C(=O)CCNS(C)(=O)=O)C2)n1 (configuration not stated),0.7954%
11,O=C1CC(c2ccncc2)C2(CCN(CCO)CC2)N1 (configuration not stated),-11.83%
12,Cc1cc(C(=O)NCc2cccnc2OC(C)C)no1,-0.04653%
13,CSc1ncc(C(=O)N2CCN(c3ccccc3C)CC2C)cn1 (configuration not stated),-7.257%
14,Cc1nc(-c2ccco2)ccc1C(=O)N1CCc2nnc(N)cc2C1,-5.155%
15,CN(CC1CC1)S(=O)(=O)c1ccc(C(F)(F)F)cc1C#N,-1.577%
16,O=C(CCN1CCCCC1)N1CCC(Cc2ccc(CO)cc2)C1 (configuration not stated),-4.228%
17,Cc1cc(C)c2c(c1)C(NCc1nnc3n1CCC3)CCCO2 (configuration not stated),-14.27%
18,O=C(C[C@@H]1COC[C@H]2CN(C(=O)c3cccnc3)C[C@@H]12)N1CCCC1.O=C(O)C(F)(F)F,97.49%
19,CCN(CC)Cc1cc(C(=O)N2CCCC(CC)(C(=O)O)C2)c(C)o1 (configuration not stated),1.255%
